# Laboratory results published in PubChem BioAssay AID651661 (Broad Institute, 2012).
# Screen size: about 350,000 compounds; about 2,300 (0.66%) were called active.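 How the source made its calls: active means mean inhibition of at least 50% after viability correction, with every replicate also passing that limit; inconclusive means mean reaches 50% but only one of two replicates passes; inactive means the rest.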 Shown is part of a subset that was picked to be rich in actives.
# Test: EWS/Fli-driven NR0B1 reporter inhibitors, primary screen, A673 cells, NR0B1 luciferase, luminescence, MLPCN library (AID 651661);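 further: firefly luciferase signal divided by Alamar Blue viability fluorescence both relative to DMSO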
# Conditions: viability-normalised, at 12.6 µM, hits give high values
row,Structure (SMILES),inhibition
1,C[C@@H]1CCCCO[C@@H](CN(C)Cc2ccncc2)[C@H](C)CN([C@H](C)CO)C(=O)c2cc(NC(=O)NC3CCCCC3)ccc2O1,0.242% (inactive)
2,O=C(C1CCOCC1)N1C[C@H]2[C@@H](c3ccccc31)[C@@H](CO)N2Cc1ccccc1,2.37% (inactive)
3,Cc1ccc(S(=O)(=O)N(C)C[C@@H]2Oc3c(NC(=O)c4ccncc4)cccc3C(=O)N([C@@H](C)CO)C[C@@H]2C)cc1,-2.33% (inactive)
4,CCCN1C[C@@H](C)[C@@H](OC)CN(C)C(=O)c2cc(NC(=O)C3CCC3)ccc2OC[C@H]1C,4.62% (inactive)
5,CC(C)CNC(=O)C(=O)Nc1ccc(N(C)C)cc1,-41.5% (inactive)
6,O=C(C1CC(=O)N(C2CCCCC2)C1)N1CCN(c2ccccc2)CC1 (stereo unspecified),2.44% (inactive)
7,O=C(c1ccccc1)N1CCN(c2cc(-c3ccccc3)nc3cc(-c4cccc(Cl)c4)nn23)CC1,-22.8% (inactive)
8,CNC(=O)C[C@@H]1CC[C@H]2[C@@H](COc3ccc(NC(=O)NCc4ccccc4)cc3C(=O)N2C)O1,-5.62% (inactive)
9,Cc1ccc(-n2c(-c3ccc(Cl)cc3)n[nH]c2=S)cc1,3.61% (inactive)
10,O=C1CN(S(=O)(=O)c2ccccc2)C[C@H]2[C@H](c3ccc(C#CCc4ccccc4)cc3)[C@@H](CO)N12,-2.75% (inactive)
11,C[C@@H]1CN([C@H](C)CO)C(=O)c2cc(NC(=O)Nc3ccc(C(F)(F)F)cc3)ccc2O[C@@H](C)CCCCO[C@@H]1CN(C)Cc1ccc(C(F)(F)F)cc1,-13.8% (inactive)
12,COc1ccc(C#Cc2ccc([C@H]3[C@@H](CO)N4CCCCN(C(=O)Nc5ccccc5)C[C@H]34)cc2)cc1,17.2% (inactive)
13,COC(=O)C[C@@H]1CC[C@@H]2[C@H](COc3ccc(NC(=O)c4cccc(F)c4)cc3C(=O)N2C)O1,61.7% (active)
14,COc1ccc(-c2cc(NC=O)c3ncc(-c4cccc(C(=O)N(C)C)c4)n3c2)c(OC)c1,8.25% (inactive)
15,C[C@H]1CN([C@@H](C)CO)C(=O)Cc2cc(NC(=O)CCCN(C)C)ccc2O[C@@H]1CN(C)Cc1ccc(-c2ccccc2)cc1,-8.76% (inactive)
16,C[C@@H]1CN([C@H](C)CO)C(=O)Cc2cc(NC(=O)Nc3cccc4ccccc34)ccc2O[C@@H]1CN(C)Cc1ccc(C(F)(F)F)cc1,-4.39% (inactive)
17,C=CCn1c(C)cc(C2=NNC(=NCC)SC2)c1C,91.7% (active)
18,CCC(=O)N1CC2(CN(Cc3ccc(Cl)cc3)C2)c2c([nH]c3cc(OC)ccc23)[C@@H]1CO,-10.6% (inactive)
19,CC(=O)Nc1ccc(C=Cc2ccc([N+](=O)[O-])cc2)cc1,-72.7% (inactive)
20,CO[C@@H]1CN(C)C(=O)c2ccc(NC(=O)Nc3c(C)noc3C)cc2OC[C@@H](C)NC[C@H]1C,1.67% (inactive)
21,CC(=O)Nc1cccc(-c2ccnc3c2CC(C)(C(=O)NCc2ccccc2)O3)c1 (stereo unspecified),56.4% (active)
22,C[C@H](CO)N1C[C@H](C)[C@H](CN(C)C(=O)Nc2ccc3c(c2)OCO3)Oc2cc(C#Cc3ccncc3)ccc2S1(=O)=O,22.2% (inactive)
23,CCCNC(=O)N1[C@@H]2Cn3c(ccc(-c4ccc(OC)cc4)c3=O)[C@H]1[C@@H](C(=O)NC1CCC1)[C@@H]2CO,0.758% (inactive)

row,Structure (SMILES),inhibition
1,O=C(C[C@H]1C[C@H]2c3cc(NC(=O)c4ccc5c(c4)OCO5)ccc3O[C@H]2[C@@H](CO)O1)NCc1cccc(F)c1,-0.435% (inactive)
2,S=C(c1ccc(-c2ccccc2)o1)N1CCCCC1,-59.7% (inactive)
3,C[C@@H]1CCCCO[C@H](CN(C)CC2CCCCC2)[C@H](C)CN([C@H](C)CO)C(=O)c2cc(NS(=O)(=O)c3ccc(F)cc3)ccc2O1,24.8% (inactive)
4,COc1ccc(-c2cc(NC=O)c3ncc(-c4ccccc4)n3c2)cc1OC,12.5% (inactive)
5,COC(=O)c1cc(C(=O)N(Cc2ccccc2)c2ccccn2)cc([N+](=O)[O-])c1,7.71% (inactive)
6,O=C(NCc1ccncn1)[C@@H]1[C@@H](CO)[C@@H]2Cn3c(ccc(-c4ccc(F)cc4)c3=O)[C@@H]2N1CC1CC1,5.67% (inactive)
7,Cc1cccc(CS(=O)(=O)c2ncc(Cl)c(C(=O)Nc3ccc(F)cc3)n2)c1,60.6% (active)
8,CCCNC(=O)[C@H]1[C@H](CO)[C@H]2Cn3c(cccc3=O)[C@H]2N1Cc1ccccc1Cl,-2.68% (inactive)
9,COCC(=O)Nc1ccc2c(c1)OC[C@H](C)N(Cc1ccccc1)C[C@H](C)[C@@H](OC)CN(C)C2=O,20.9% (inactive)
10,O=C(/C=C/Sc1ncn[nH]1)c1ccc(Cl)cc1,67% (active)
11,CS(=O)(=O)N1CC2(C1)[C@H](c1ccccc1)[C@H](CO)N2Cc1ccc(F)cc1,-3.95% (inactive)
12,Cn1cnc(S(=O)(=O)N[C@H]2C=C[C@H](CC(=O)NCC3CCCCC3)O[C@@H]2CO)c1,-0.245% (inactive)
13,CC[C@]1(O)CC2CN(CCc3c([nH]c4ccccc34)[C@@](C(=O)OC)(c3cc4c(cc3OC)N(C=O)[C@H]3[C@@](O)(C(=O)OC)[C@H](OC(C)=O)[C@]5(CC)C=CCN6CC[C@]43[C@@H]65)C2)C1 (stereo partly specified),61.7% (active)
14,COc1ccc2c3c(n(C)c2c1)[C@H](CO)N(CC1CCOCC1)CC31CCN(C(C)=O)CC1,0.574% (inactive)
15,Cc1cccc(NC(=O)C(C)SCc2ccccc2)c1 (stereo unspecified),-20.7% (inactive)
16,O=C(NCc1cccc(F)c1)[C@H]1[C@H](CO)[C@H]2Cn3c(cccc3=O)[C@@H]1N2,-7.63% (inactive)
17,CNC[C@H]1Oc2ccc(N(C)C)cc2CC(=O)N([C@@H](C)CO)C[C@@H]1C,14.1% (inactive)
18,CCOc1cc2[nH]c(=S)n(Cc3ccc(C(=O)N4CCN(C)CC4)cc3)c(=O)c2cc1OCC,67.5% (active)
19,CCCC(=O)Nc1nc2ccc(NC(=O)c3c(F)c(F)c(OC)c(F)c3F)cc2s1,57.7% (active)
20,Cc1cccc(NS(=O)(=O)c2ccc(-c3cnc(C4CC4)o3)cc2)c1,53.1% (active)
21,O=C(CCl)Nc1cccc(CP(=O)(c2ccccc2)c2ccccc2)c1,28.2% (inactive)
22,CNC(=O)C[C@H]1CC[C@H]2[C@H](COc3ccc(NC(=O)Nc4cccc(C)c4)cc3C(=O)N2C)O1,-11.4% (inactive)
23,CCC(=O)N1CC(=O)N2[C@@H](CO)[C@@H](c3ccc(C#CC4CCCC4)cc3)[C@@H]2C1,9.48% (inactive)
